{
  "source": "the supplement of paper PMC10121225",
  "test_system": "hN + hpA co-culture (H1 iNGN2 human neurons + human primary astrocytes)",
  "assay": "presynaptic density (SYNAPSIN1 puncta per MAP2 neurite area), Z-score vs DMSO controls; higher = more presynaptic puncta (synapse-promoting)",
  "conditions": "3 µM; 72 h",
  "data": [
    {"smiles": "CC(NC(=O)c1ccccc1N=Cc1c(O)ccc2ccccc12)c1ccccc1", "note": "(stereo not drawn)", "values": [
      {"measurement": "presynaptic density (Z-score)", "value": 0.165}
    ]},
    {"smiles": "CCC(CC)CC1(C(=O)Nc2ccccc2SC(=O)C(C)C)CCCCC1", "note": "[Dalcetrapib (JTT-705]", "values": [
      {"measurement": "presynaptic density (Z-score)", "value": -0.463}
    ]},
    {"smiles": "CCO[C@@H]1OC(=O)C[C@@H]1NC(=O)[C@@H]1CCCN1C(=O)[C@@H](NC(=O)c1ccc(N)c(Cl)c1)C(C)(C)C", "values": [
      {"measurement": "presynaptic density (Z-score)", "value": -1.02}
    ]},
    {"smiles": "O=c1ncn2nc(Sc3ccc(F)cc3F)ccc2c1-c1c(Cl)cccc1Cl", "values": [
      {"measurement": "presynaptic density (Z-score)", "value": 0.626}
    ]},
    {"smiles": "Nc1cccc2c1C(=O)N(C1CCC(=O)NC1=O)C2=O", "note": "(stereo not drawn) [Pomalidomide]", "values": [
      {"measurement": "presynaptic density (Z-score)", "value": 0.469}
    ]},
    {"smiles": "CC12CC3CC(C)(C1)CC(N)(C3)C2", "values": [
      {"measurement": "presynaptic density (Z-score)", "value": -1.67}
    ]},
    {"smiles": "Cc1c(NC(=O)c2ccc(C(C)(C)C)cc2)cccc1-c1cn(C)c(=O)c(Nc2ccc(C(=O)N3CCOCC3)cc2)n1", "values": [
      {"measurement": "presynaptic density (Z-score)", "value": 0.702}
    ]},
    {"smiles": "O=C1C(=O)N(Cc2ccc(Cl)c(Cl)c2)c2ccccc21", "note": "[1-[(3 4-Dichlorophenyl)methyl]-1H-indole-2 3-dione]", "values": [
      {"measurement": "presynaptic density (Z-score)", "value": -0.359}
    ]},
    {"smiles": "CC[C@H](NC(=O)[C@H](C)NC)C(=O)N1C[C@@H](O)C[C@H]1Cc1c(-c2[nH]c3cc(F)ccc3c2C[C@@H]2C[C@H](O)CN2C(=O)[C@H](CC)NC(=O)[C@H](C)NC)[nH]c2cc(F)ccc12", "note": "[Birinapant]", "values": [
      {"measurement": "presynaptic density (Z-score)", "value": 0.314}
    ]},
    {"smiles": "CCOC(=O)N1CCC(=C2c3ccc(Cl)cc3CCc3cccnc32)CC1", "note": "[Loratadine]", "values": [
      {"measurement": "presynaptic density (Z-score)", "value": 1.78}
    ]},
    {"smiles": "CCN(CC)CC(=O)Nc1c(C)cccc1C", "values": [
      {"measurement": "presynaptic density (Z-score)", "value": 0.846}
    ]},
    {"smiles": "O=C(Nc1nc2cccc(-c3ccc(CN4CCS(=O)(=O)CC4)cc3)n2n1)C1CC1", "note": "[Filgotinib (GLPG0634)]", "values": [
      {"measurement": "presynaptic density (Z-score)", "value": -0.645}
    ]},
    {"smiles": "O=C(NOC[C@H](O)CO)c1ccc(F)c(F)c1Nc1ccc(I)cc1F", "values": [
      {"measurement": "presynaptic density (Z-score)", "value": -0.369}
    ]},
    {"smiles": "CN[C@@H](C)C(=O)N[C@H](C(=O)N1CCC[C@H]1C(=O)Nc1snnc1-c1ccccc1)C1CCCCC1", "values": [
      {"measurement": "presynaptic density (Z-score)", "value": -0.107}
    ]},
    {"smiles": "O=c1oc2cc(O)ccc2s1", "values": [
      {"measurement": "presynaptic density (Z-score)", "value": -0.113}
    ]},
    {"smiles": "COc1ccccc1N1CCN(CC(O)COc2cccc3ccccc23)CC1", "note": "(stereo not drawn)", "values": [
      {"measurement": "presynaptic density (Z-score)", "value": -0.464}
    ]},
    {"smiles": "O=c1cc(-c2ccc(O)cc2)oc2cc(O)cc(O)c12", "note": "[Apigenin]", "values": [
      {"measurement": "presynaptic density (Z-score)", "value": 0.0449}
    ]},
    {"smiles": "COC(=O)C1=C(C#N)NC(C)=C(C(=O)OC(C)C)C1c1cccc([N+](=O)[O-])c1", "note": "(stereo not drawn) [Nilvadipine]", "values": [
      {"measurement": "presynaptic density (Z-score)", "value": -0.965}
    ]},
    {"smiles": "CS(=O)(=O)N1CCN(Cc2cc3nc(-c4cccc5[nH]ncc45)nc(N4CCOCC4)c3s2)CC1", "note": "[GDC 0941 bismesylate]", "values": [
      {"measurement": "presynaptic density (Z-score)", "value": 1.26}
    ]},
    {"smiles": "O=C(NOCC1CC1)c1ccc(F)c(F)c1Nc1ccc(I)cc1Cl", "values": [
      {"measurement": "presynaptic density (Z-score)", "value": -0.102}
    ]},
    {"smiles": "COC1CC2CCC(C)C(O)(O2)C(=O)C(=O)N2CCCCC2C(=O)OC(C(C)CC2CCC(OP(C)(C)=O)C(OC)C2)CC(=O)C(C)C=C(C)C(O)C(OC)C(=O)C(C)CC(C)C=CC=CC=C1C", "note": "(stereo not drawn) [Ridaforolimus (Deforolimus]", "values": [
      {"measurement": "presynaptic density (Z-score)", "value": 0.509}
    ]},
    {"smiles": "OC[C@H]1O[C@@H](c2ccc(Cl)c(Cc3ccc(O[C@H]4CCOC4)cc3)c2)[C@H](O)[C@@H](O)[C@@H]1O", "values": [
      {"measurement": "presynaptic density (Z-score)", "value": -0.331}
    ]},
    {"smiles": "O=C(Nc1ccc(S(=O)(=O)Nc2ccccc2Cl)c(Cl)c1)c1ccccn1", "values": [
      {"measurement": "presynaptic density (Z-score)", "value": -0.71}
    ]},
    {"smiles": "Cc1cc(Nc2cc(N3CCN(C)CC3)nc(Sc3ccc(NC(=O)C4CC4)cc3)n2)n[nH]1", "values": [
      {"measurement": "presynaptic density (Z-score)", "value": -2.31}
    ]},
    {"smiles": "Cc1noc(-c2ccc(CSCCC(=O)O)cc2)c1NC(=O)OC(C)c1ccccc1Cl", "note": "(stereo not drawn)", "values": [
      {"measurement": "presynaptic density (Z-score)", "value": 0.975}
    ]},
    {"smiles": "CC(C)[C@H](O)C(=O)N[C@@H](C)C(=O)N[C@@H]1C(=O)N(C)CCc2ccccc21", "values": [
      {"measurement": "presynaptic density (Z-score)", "value": -0.185}
    ]},
    {"smiles": "O=C1NC(=O)/C(=C/c2cccc(C(F)(F)F)c2)S1", "values": [
      {"measurement": "presynaptic density (Z-score)", "value": -1.18}
    ]},
    {"smiles": "CCn1c(=O)c2c(nc(/C=C/c3ccc(OC)c(OC)c3)n2C)n(CC)c1=O", "note": "[Istradefylline]", "values": [
      {"measurement": "presynaptic density (Z-score)", "value": -0.775}
    ]},
    {"smiles": "C[C@@H](Oc1cc(-n2cnc3ccc(CN4CCN(C)CC4)cc32)sc1C(N)=O)c1ccccc1C(F)(F)F", "values": [
      {"measurement": "presynaptic density (Z-score)", "value": -1.83}
    ]},
    {"smiles": "CC(NC(=O)Cc1cc(F)cc(F)c1)C(=O)NC1C(=O)N(C)c2ccccc2-c2ccccc21", "note": "(stereo not drawn)", "values": [
      {"measurement": "presynaptic density (Z-score)", "value": -0.744}
    ]},
    {"smiles": "CCCCOc1ccc(C(=O)Nc2ccc(F)cc2F)cc1", "values": [
      {"measurement": "presynaptic density (Z-score)", "value": 0.219}
    ]},
    {"smiles": "CO[C@H]1C[C@@H]2CC[C@@H](C)[C@@](O)(O2)C(=O)C(=O)N2CCCC[C@H]2C(=O)O[C@H]([C@H](C)C[C@@H]2CC[C@@H](OCCO)[C@H](OC)C2)CC(=O)[C@H](C)/C=C(\\C)[C@@H](O)[C@@H](OC)C(=O)[C@H](C)C[C@H](C)/C=C/C=C/C=C/1C", "note": "[Everolimus (RAD001)]", "values": [
      {"measurement": "presynaptic density (Z-score)", "value": -1.63}
    ]},
    {"smiles": "O=C(NNc1nc2cc(F)ccc2n2cccc12)c1cnccn1", "values": [
      {"measurement": "presynaptic density (Z-score)", "value": -1.29}
    ]},
    {"smiles": "CCN(Cc1ccncc1)C(=O)C(CO)c1ccccc1", "note": "(stereo not drawn) [Tropicamide]", "values": [
      {"measurement": "presynaptic density (Z-score)", "value": -0.597}
    ]},
    {"smiles": "CCOC(=O)CCNc1cc(N2CCc3ccccc3CC2)nc(-c2ccccn2)n1", "values": [
      {"measurement": "presynaptic density (Z-score)", "value": -3.3}
    ]},
    {"smiles": "COc1cccc(-c2cc(F)ccc2C2Cc3nc(N)nc(C)c3C(=O)N2)n1", "note": "(stereo not drawn)", "values": [
      {"measurement": "presynaptic density (Z-score)", "value": 2.18}
    ]},
    {"smiles": "CC(C)c1cc(-c2n[nH]c(=O)n2-c2ccc3c(ccn3C)c2)c(O)cc1O", "note": "[Ganetespib (STA-9090)]", "values": [
      {"measurement": "presynaptic density (Z-score)", "value": 2.03}
    ]},
    {"smiles": "CC(=O)c1c(C)c2cnc(Nc3ccc(N4CCNCC4)cn3)nc2n(C2CCCC2)c1=O", "values": [
      {"measurement": "presynaptic density (Z-score)", "value": -0.609}
    ]}
  ]
}
